Records with an inconclusive call do not appear. Activity calls are given as the source filed them. Rule for the calls, unless noted: active = hit-call score of the fitted dose curve at least 0.9, where 1 is the maximum; inactive = score below 0.9.
How the values were obtained:
[1] = read-out: Interleukin-8 (IL8), CXCL8 (gene 3576); test: BSK_3C_IL8: BioMAP Diversity Plus: 3C Assay for Interleukin-8 (IL8) Biomarker Activity (AID 2283020); details: primary human endothelial cells (HUVEC); actives raise or lower the signal
Method in brief: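 Primary human umbilical vein endothelial cells (3C system) were exposed to test chemical for 24 h, then IL-8 was quantified by ELISA. Responses were fitted bidirectionally against DMSO vehicle as baseline.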

[2] = read-out: Monokine induced gamma interferon (MIG), CXCL9 (gene 4283); test: BSK_3C_MIG: BioMAP Diversity Plus: 3C Assay for Monokine induced gamma interferon (MIG) Biomarker Activity (AID 2283021); details: primary human endothelial cells (HUVEC); actives raise or lower the signal;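 for AC50: MIG protein level measured by immunoassay in the treated endothelial cultures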
Method in brief: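 Primary human umbilical vein endothelial cells in the 3C system were exposed to chemical for 24 h, after which MIG was quantified by ELISA. Activity was fitted bidirectionally against DMSO as negative control and baseline.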

[3] = target: human Vitamin D Receptor (VDR), VDR (gene 7421) (UniProt P11473); test: ATG_VDR_TRANS: Attagene TRANS-FACTORIAL HepG2 Assay for human Vitamin D Receptor (VDR) (AID 2283022; active = hit-call score of the fitted dose curve at least 0.9, where 1 is the maximum)
Sequence of human Vitamin D Receptor (VDR), VDR (gene 7421) (P11473 whole entry, looked up, the tested form may be a part): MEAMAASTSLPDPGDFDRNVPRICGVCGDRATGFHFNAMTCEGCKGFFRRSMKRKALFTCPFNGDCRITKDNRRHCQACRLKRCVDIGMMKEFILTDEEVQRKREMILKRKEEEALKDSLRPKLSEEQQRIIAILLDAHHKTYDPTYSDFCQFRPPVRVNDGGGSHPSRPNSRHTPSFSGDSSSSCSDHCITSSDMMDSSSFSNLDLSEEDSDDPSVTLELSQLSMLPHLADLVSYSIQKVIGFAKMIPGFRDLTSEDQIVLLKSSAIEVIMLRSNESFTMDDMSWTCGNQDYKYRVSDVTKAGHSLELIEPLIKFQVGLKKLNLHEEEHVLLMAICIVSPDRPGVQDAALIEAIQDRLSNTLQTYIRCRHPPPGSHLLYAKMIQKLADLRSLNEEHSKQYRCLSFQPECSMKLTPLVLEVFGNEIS
Method in brief: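 HepG2 cells were transiently transfected with GAL4-UAS reporter units and a chimeric VDR-Gal4 construct, then dosed for 24 hours. Reporter mRNA was quantified by RT-PCR, fluorescent labeling, HpaI digestion and capillary electrophoresis; gain of signal analysed vs DMSO.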

[4] = BSK_3C_SRB: Viability Assessment in the BioMAP Diversity Plus: 3C Assay (AID 2283023); details: primary human endothelial cells (HUVEC);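 note: fitted both ways against DMSO so a hit may be signal rise or drop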
Method in brief: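 Human umbilical vein endothelial cells in the 3C system, treated 24 h. Total protein measured by 0.1% sulforhodamine B staining after 10% TCA fixation, read at 560 nm; bidirectional fit versus DMSO.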

[5] = read-out: Matrix Metallopeptidase 1 (MMP1), MMP1 (gene 4312); test: BSK_BE3C_MMP1: BioMAP Diversity Plus: BE3C Assay for Matrix Metallopeptidase 1 (MMP1) Biomarker Activity (AID 2283024); details: primary human bronchial epithelial cells; actives raise or lower the signal
Method in brief: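 Primary human bronchial epithelial cells were dosed with test chemicals, and MMP1 levels were measured by ELISA 24 h later. Data were fitted bidirectionally against DMSO as the negative control and activity baseline.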

[6] = BSK_3C_Vis: BioMAP Diversity Plus: 3C Assay for Morphology Visualization (AID 2283025); details: primary human endothelial cells (HUVEC);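 note: fitted both ways so gain or loss versus DMSO counts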
Method in brief: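 Human umbilical vein endothelial cells in the 3C system were imaged by light microscopy 24 h after chemical dosing to record cell morphology. Activity was fitted bidirectionally against DMSO as negative control and baseline; the endpoint serves as a background control.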

[7] = read-out: Pselectin, SELP (gene 6403); test: BSK_4H_Pselectin: BioMAP Diversity Plus: 4H Assay for Pselectin Biomarker Activity (AID 2283026); details: primary human endothelial cells (HUVEC); actives raise or lower the signal
Method in brief: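 Primary human umbilical vein endothelial cells were exposed to test chemical for 24 h, then cell-surface P-selectin was quantified by ELISA. Activity was fitted bidirectionally against DMSO as negative control and baseline.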

[8] = BSK_4H_SRB: Viability Assessment in the BioMAP Diversity Plus: 4H Assay (AID 2283027); details: primary human endothelial cells (HUVEC);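 note: cells exposed to compound for 24 h before staining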;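 for AC50: curves fitted both ways versus DMSO so AC50 may be loss or gain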
Method in brief: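 Human umbilical vein endothelial cells were dosed with chemical and, after 24 h, fixed with 10% TCA, stained with 0.1% sulforhodamine B, and read at 560 nm to give total protein as a cytotoxicity measure. Bidirectional fitting relative to DMSO control.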

[9] = BSK_BE3C_SRB: Viability Assessment in the BioMAP Diversity Plus: BE3C Assay (AID 2283028); details: primary human bronchial epithelial cells;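 for AC50: fitted both ways so AC50 may mark signal gain or loss versus DMSO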
Method in brief: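 Human bronchial epithelial primary cells in confluent culture, 24 h after chemical dosing; total protein by 0.1% SRB staining after 10% TCA fixation, read at 560 nm. Bidirectional fitting versus DMSO baseline.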

[10] = read-out: Thrombomodulin, THBD (gene 7056); test: BSK_3C_Thrombomodulin: BioMAP Diversity Plus: 3C Assay for Thrombomodulin Biomarker Activity (AID 2283029); details: primary human endothelial cells (HUVEC); actives raise or lower the signal
Method in brief: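 Primary human umbilical vein endothelial cells (3C system) were exposed to chemical for 24 h, then thrombomodulin levels were measured by ELISA. Activity was fitted bidirectionally against the DMSO negative control as baseline.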

[11] = read-out: Urokinase-type plasminogen activator receptor (uPAR), PLAUR (gene 5329); test: BSK_4H_uPAR: BioMAP Diversity Plus: 4H Assay for Urokinase-type plasminogen activator receptor (uPAR) Biomarker Activity (AID 2283030); details: primary human endothelial cells (HUVEC); actives raise or lower the signal
Method in brief: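 Human umbilical vein endothelial cells in the 4H system, 24 h after chemical dosing. Cell-surface uPAR measured by ELISA, fitted in both directions versus DMSO; cytotoxicity checked by SRB total protein in parallel cultures.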

[12] = read-out: Vascular endothelial growth factor receptor 2 (Homo sapiens) (UniProt P35968); test: BSK_4H_VEGFRII: BioMAP Diversity Plus: 4H Assay for Vascular endothelial growth factor receptor 2 (VEGFR2) Biomarker Activity (AID 2283031); details: primary human endothelial cells (HUVEC); actives raise or lower the signal;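 for AC50: cell-surface VEGFR2 protein level quantified by ELISA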
Method in brief: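 Primary human umbilical vein endothelial cells (4H system), 24 h exposure; cell-surface VEGFR2 measured by ELISA. Bidirectional fitting versus DMSO; cytotoxicity checked in parallel by SRB total-protein staining.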

[13] = read-out: Human Leukocyte Antigen - DR isotype (HLADR), HLA-DRA (gene 3122); test: BSK_BE3C_HLADR: BioMAP Diversity Plus: BE3C Assay for Human Leukocyte Antigen - DR isotype (HLADR) Biomarker Activity (AID 2283032); details: primary human bronchial epithelial cells; actives raise or lower the signal
Method in brief: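 Human primary bronchial epithelial cells in the BE3C system were exposed to chemicals for 24 h, after which HLA-DR levels were quantified by ELISA. Activity was fitted bidirectionally, gain or loss of signal, against DMSO as negative control and baseline.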

[14] = read-out: Vascular cell adhesion molecule 1 (VCAM1), VCAM1 (gene 7412); test: BSK_4H_VCAM1: BioMAP Diversity Plus: 4H Assay for Vascular cell adhesion molecule 1 (VCAM1) Biomarker Activity (AID 2283033); details: primary human endothelial cells (HUVEC); actives raise or lower the signal
Method in brief: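 Primary human umbilical vein endothelial cells were exposed to chemicals for 24 h, after which VCAM-1 was quantified by ELISA. Responses were fitted bidirectionally against DMSO as negative control and activity baseline.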

[15] = read-out: Interferon-gamma inducible Protein 10 (IP10), CXCL10 (gene 3627); test: BSK_BE3C_IP10: BioMAP Diversity Plus: BE3C Assay for Interferon-gamma inducible Protein 10 (IP10) Biomarker Activity (AID 2283034); details: primary human bronchial epithelial cells; actives raise or lower the signal
Method in brief: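 Human primary bronchial epithelial cells were exposed to chemicals for 24 hours, after which IP-10 levels were measured by ELISA. Data were fitted bidirectionally against DMSO, which served as the negative control and activity baseline.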

[16] = read-out: Monokine induced gamma interferon (MIG), CXCL9 (gene 4283); test: BSK_BE3C_MIG: BioMAP Diversity Plus: BE3C Assay for Monokine induced gamma interferon (MIG) Biomarker Activity (AID 2283035); details: primary human bronchial epithelial cells; actives raise or lower the signal
Method in brief: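 ELISA read-out of MIG in human lung bronchial epithelial primary cultures, 24 h post-dosing. Bidirectional curve fit vs DMSO baseline.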

[17] = read-out: Transforming growth factor beta 1 (TGFb1), TGFB1 (gene 7040); test: BSK_BE3C_TGFb1: BioMAP Diversity Plus: BE3C Assay for Transforming growth factor beta 1 (TGFb1) Biomarker Activity (AID 2283036); details: primary human bronchial epithelial cells; actives raise or lower the signal
Method in brief: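 Human primary bronchial epithelial cells (BE3C system) were dosed with chemical and TGF-b1 levels measured by ELISA at 24 h. Activity was fitted bidirectionally relative to DMSO negative control as baseline.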

[18] = read-out: Plasminogen activator inhibitor-1 (PAI1), SERPINE1 (gene 5054); test: BSK_BE3C_PAI1: BioMAP Diversity Plus: BE3C Assay for Plasminogen activator inhibitor-1 (PAI1) Biomarker Activity (AID 2283037); details: primary human bronchial epithelial cells; actives raise or lower the signal
Method in brief: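 Human primary bronchial epithelial cells were exposed to chemical for 24 h, then PAI-1 was quantified by ELISA. Activity was fitted bidirectionally relative to the DMSO negative control baseline.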

[19] = read-out: urokinase plasminogen activator (uPA), PLAU (gene 5328); test: BSK_BE3C_uPA: BioMAP Diversity Plus: BE3C Assay for urokinase plasminogen activator (uPA) Biomarker Activity (AID 2283038); details: primary human bronchial epithelial cells; actives raise or lower the signal
Method in brief: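 Primary human bronchial epithelial cells, uPA measured by ELISA 24 h after dosing. Bidirectional change relative to DMSO; cytotoxicity checked in parallel cultures by sulforhodamine B total-protein staining.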

[20] = read-out: Urokinase-type plasminogen activator receptor (uPAR), PLAUR (gene 5329); test: BSK_BE3C_uPAR: BioMAP Diversity Plus: BE3C Assay for Urokinase-type plasminogen activator receptor (uPAR) Biomarker Activity (AID 2283039); details: primary human bronchial epithelial cells; actives raise or lower the signal
Method in brief: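 Primary human bronchial epithelial cells were dosed with chemical and harvested 24 h later; uPAR was quantified by ELISA. Activity was fitted bidirectionally against DMSO as negative control and baseline.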

Measured: AC50

OC(CCl)CCl
inactive: [1] | [2] | [3] | [4] | [5] | [6] | [7] | [8] | [9] | [10] | [11] | [12] | [13] | [14] | [15] | [16] | [17] | [18] | [19] | [20]

OC(Cn1cncn1)(Cn1cncn1)c1ccc(F)cc1F
inactive: [1] | [2] | [3] | [4] | [5] | [6] | [7] | [8] | [9] | [10] | [11] | [12] | [13] | [14] | [16] | [17] | [18] | [19]

COc1cc(C(C)C)c2c(c1)S(=O)(=O)N(COc1cc(=O)n3cccc(OCCN4CCCCC4)c3n1)C2=O
active: [7] 5 µM | [9] 8.23 µM | [11] 4.05 µM | [13] 6.88 µM | [14] 5 µM | [15] 7.41 µM | [18] 8.4 µM | [19] 8.13 µM
inactive: [1] | [2] | [3] | [4] | [5] | [8] | [10] | [12] | [16] | [17] | [20]

C=CCc1cc(S(=O)(=O)c2ccc(O)c(CC=C)c2)ccc1O
active: [1] 12.4 µM | [2] 34.8 µM | [4] 23.8 µM | [5] 30.5 µM | [6] 37.5 µM | [7] 33.8 µM | [8] 20 µM | [9] 15.8 µM | [11] 13.9 µM | [12] 20 µM | [13] 8.38 µM | [14] 32.3 µM | [15] 13.4 µM | [16] 29.8 µM | [17] 10.5 µM | [18] 10.8 µM | [19] 23.5 µM | [20] 15.4 µM
inactive: [3] | [10]

OCC(CO)(CO)CO
inactive: [1] | [2] | [3] | [4] | [5] | [6] | [7] | [8] | [9] | [10] | [11] | [12] | [13] | [16] | [17] | [18] | [19]

CCCCCCOC(=O)CC(CC(=O)OCCCCCC)(OC(=O)CCC)C(=O)OCCCCCC
inactive: [1] | [2] | [3] | [4] | [5] | [6] | [7] | [8] | [9] | [10] | [11] | [12] | [13] | [14] | [15] | [16] | [17] | [18] | [19]

NC(=O)NN=Cc1ccc([N+](=O)[O-])o1
inactive: [1] | [2] | [3] | [4] | [5] | [7] | [8] | [9] | [10] | [11] | [12] | [13] | [14] | [16] | [17] | [18]
active: [19] 7.99 µM

Source: PubChem BioAssay (EPA / NIEHS)
